{"source": "the supplement of paper PMC10477191", "experiment_in_all_cases": "odor-evoked OSN spike response (post minus pre-stimulus); higher = stronger neuronal excitation", "details_in_all_cases": "odor dilution: 10^-4", "key": {"[1]": {"system": "Drosophila ezoana antennal basiconic sensillum ab1", "how_it_was_run": "(§1)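 Single sensillum recordings were made with a tungsten electrode at the base of antennal basiconic sensilla of restrained adult flies, with up to 3 sensilla per fly. Filter paper loaded with 10 µl of odorant at 10^−4 in mineral oil or DMSO was delivered as a 500 ms air pulse into a charcoal-filtered, humidified 1.5 l min^−1 air stream. The response is the change in spike frequency between 1-second pre- and post-stimulus windows (Auto Spike software), averaged over replicate sensilla.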"}, "[2]": {"system": "Drosophila ezoana antennal basiconic sensillum ab3", "how_it_was_run": "as §1"}, "[3]": {"system": "Drosophila virilis antennal basiconic sensillum AB2", "how_it_was_run": "as §1"}}, "note": "± gives the standard deviation of the averaged measurements."}
{"compound": "CC(C)=O", "note": "[acetone]", "values": [{"measurement": "odor-evoked OSN spike response", "setting": "[1]", "value": "67.1 ± 24", "unit": "spikes/s"}, {"measurement": "odor-evoked OSN spike response", "setting": "[2]", "value": "63.3 ± 28", "unit": "spikes/s"}, {"measurement": "odor-evoked OSN spike response", "setting": "[3]", "value": "53.7 ± 24", "unit": "spikes/s"}]}
